# HepG2 viability: HepG2 cytotoxicity, counter-screen for TGF-b inhibitors; HepG2 CAGA-GFP viability, ATP luminescence, 18 h; Potency, µM (series often up to 46.1 µM), without a hit: at the top dose activity change, negative = cytotoxicity, actives largely listed as cytotoxic; 410,000 compounds, 0.76% hits; AID 588856
#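 CellTiter-Glo luminescence gave cytotoxicity after 18 hours at 37 degrees C. The cells were HepG2 CAGA-GFP in 1% FBS DMEM, stimulated with 500 pg/mL TGF-beta after compound addition. %Activity was normalised to no-cell wells (complete cell-killing) and DMSO (no toxicity), and curves were fitted and classified.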
# HT1080-NT tox: kills 2HG-producing HT-1080-NT fibrosarcoma cells. HT-1080-NT fibrosarcoma viability, CellTiter-Glo ATP luminescence, 48 h. Potency, µM (top dose mostly 46.1 µM), for the others: at the top dose activity, negative = less viability, hits mostly cytotoxic. 360,000 compounds, 1.6% hits. AID 686970;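 note: NT is the 2HG producing partner of a matched IDH1 knockdown line; 0% = DMSO-treated cells and -100% = media-only wells without cells; nearly all actives have a fitted effect of over 55% in size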
#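 A 48-hour cytotoxicity screen used HT-1080-NT cells plated 2 hours before compound delivery. ATP-based CellTiter-Glo luminescence measured viability, normalized to DMSO and no-cell controls.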
# TDP1 cell noCPT: qHTS for Inhibitors of human tyrosyl-DNA phosphodiesterase 1 (TDP1): qHTS in cells in absence of CPT | DT40 Tdp1-/- hTDP1 cells, no CPT, ATP luminescence, 48 h | Potency, µM (titrated, usually from 46.2 µM), for the others: top-dose activity change, negative = growth inhibition, hits mostly inhibitors | 420,000 compounds, 15% hits; note: % is set by controls: 0 for no effect and ±100 for the full control effect; nearly all actives have a fitted effect of over 55% in size
#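 Luminescent ATP content (CellTiter-Glo) served as the growth readout. Knockout chicken DT40 cells expressing human TDP1 were exposed to compounds without camptothecin for a minimum 48 hr at 37 °C.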
# TDP1 cell CPT: DT40-hTDP1 cell growth loss with CPT; 420,000 compounds, 12% hits; Potency, µM (titrated, usually from 46.2 µM), without a hit: at the top dose activity change, negative = growth inhibition, hits mostly inhibitors; AID 686979; chicken DT40 Tdp1-/-;hTDP1 cells + 20 nM CPT, ATP luminescence, 48 h; note: % is set by controls: 0 for no effect and ±100 for the full control effect; nearly all actives have a fitted effect of over 55% in size
#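 Chicken DT40 Tdp1-/- cells complemented with human TDP1, 400 cells/well, exposed to compounds plus 20 nM camptothecin for at least 48 h at 37 C; viability read as ATP content by CellTiter-Glo luminescence.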
# HT1080 IDH1KD tx: HT-1080 IDH1 knockdown cell toxicity (counter line). HT-1080 IDH1 knockdown viability, ATP luminescence, 48 h. Potency, µM (highest dose often 46.1 µM), for the others: top-dose activity, negative = toxicity, actives largely listed as cytotoxic. 360,000 compounds, 2% hits. AID 686971;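 note: 0% = DMSO wells and -100% = cell-free medium wells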
#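 After a 2 h attachment period, IDH1KD HT-1080 cells took pin-transferred compound for 48 h at 37 °C; ATP-based luminescence after 10 min room-temperature reagent incubation reported viability.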
# TGFb SMAD3 inh: TGF-b pathway inhibition. HepG2 CAGA-GFP TGF-b/SMAD3 reporter, GFP fluorescence, 18 h; TGF-beta stimulated, 500 pg/mL final. Potency, µM (highest dose often 46.1 µM), for the others: at the top dose activity, negative = inhibition, hits mostly inhibitors. 410,000 compounds, 1.2% hits; note: % is set by controls: 0 for no effect and ±100 for the full control effect; nearly all actives have a fitted effect of over 65% in size
#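 Cell-based qHTS in HEPG2 carrying a CAGA-GFP Smad reporter; compounds added before 500 pg/mL final TGF-beta, 18 h incubation at 37 degrees C, GFP fluorescence quantified per cell by imaging cytometry.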
# Starred values were filed as active, the others as inactive; ? = inconclusive; . = no result given; ! = not confirmed by another sample. An excerpt weighted towards active compounds, which were near 17% of everything screened. Calls come from the whole dose curve; as a rule, active = well fitted curve in the direction sought with a large enough effect; inconclusive = small, poorly fitted or top-dose-only effect, or another doubt; inactive = no such curve, though single readings can be large; an effect the other way counts as inactive or inconclusive. Potency is the fitted concentration of half-maximal effect.
SMILES,HepG2 viability,HT1080-NT tox,TDP1 cell noCPT,TDP1 cell CPT,HT1080 IDH1KD tx,TGFb SMAD3 inh
CN(C)S(=O)(=O)N1CCC(Oc2ccc(C(=O)NCc3cnn(C)c3)cc2)CC1,-5%,4%,21µM*,-21%,8%,?
COc1ccccc1NC(=S)N(Cc1ccco1)Cc1cc2cc(C)ccc2[nH]c1=O,13%,?,13µM*,9.2µM*,?,4%
Cc1ccc(NC(=O)NC2CCCCC2)c(C)c1,-4%,10%,1.2µM*,1µM*,11%,-14%
O=C(OCc1c(F)cccc1Cl)c1cnc(Cl)c(Cl)c1,5%,8%,-13%,10%,0%,7%
COc1ccc(-n2ncc3c(SCC(=O)OC(C)C)ncnc32)cc1,1%,-3%,?,-9%,3%,-3%
CC(=O)c1ccc(NC(=S)NCc2ccc(Cl)cc2Cl)cc1,-35%,0%,23µM*,?,0%,?
COc1cc2oc(-c3ccc(O)cc3)cc(=O)c2c(OC)c1O,5%,-2%,?,?,-13%,33%
CCc1ccc(-c2[nH]nc3nc(-c4cc(OC)ccc4OC)cc(C(=O)O)c23)cc1,-2%,.,1%,-2%,.,9%
CSCC[C@H](NS(=O)(=O)c1ccc(C(C)=O)cc1)c1nnc2ccccn12,19%,10%,7%,3%,10%,10%
O=C(CCn1cnc2onc(-c3ccc(F)cc3)c2c1=O)Nc1cccc(C(F)(F)F)c1,-50%,.,16µM*,16µM*,.,?
Cc1cc(C(=O)CSc2nnc(-c3ccco3)o2)c(C)n1CC1COc2ccccc2O1 (centres undefined),-11%,1%,21µM*,16µM*,-2%,-8%
Cc1ccc(OC(C)C(=O)Nc2nonc2-c2ccc(Br)cc2)cc1C (centres undefined),-42%,.,18µM*,?,.,?
CC(=O)c1cccc(-c2csc(N3CCC(C(N)=O)CC3)n2)c1,-9%,.,.,.,.,2%
CCOC(=O)CSc1nc2cc(C(=O)N3CCC(C(N)=O)CC3)ccc2c(=O)n1C1CCCCC1,-2%,0%,-11%,-2%,5%,14%
Cc1cc(-c2ccccc2)c2ccc(NC(=O)C(C)(C)C)nc2n1,-4%,-6%,15µM*,21µM*,1%,-9%
COCCNC(=O)c1nn2c(C(F)(F)F)cc(-c3ccccc3)nc2c1Cl,9%,11%,-18%,-10%,9%,-1%
Cc1csc(SC(C)c2nc3scc(-c4ccccc4)c3c(=O)[nH]2)n1 (centres undefined),-10%,12%,21µM*,?,-5%,?
O=C1C2C3CCCC3=C3CCCC3C2C(=O)N1c1ccc(F)cc1 (centres undefined),-3%,-4%,18µM*,?,-6%,39%
CCOc1ccc(NC(=O)Nc2cc(-c3ccccc3)sc2C(=O)OC)cc1,0%,-22%,?,?,-28%,-14%
COc1cccc(-c2nc(S(=O)(=O)c3ccc(C)cc3)c(N3CCCCCC3)o2)c1,-14%,.,4.6µM*,23µM*,.,-24%
CCOC(=O)c1c(C)nc2c3ccccc3ccn12,-11%,-18%,-20%,?,-18%,-1%
O=C(N/N=C\c1cccs1)c1ccccc1-n1cccc1,0%,-2%,-17%,3%,0%,8%
Cc1ccc(NC(=O)c2ccccc2OCc2ccc([N+](=O)[O-])cc2)nc1,-21%,1%,-26%,-8%,0%,5%
C[C@@H]1CN([C@H](C)CO)C(=O)c2cc(Br)cnc2O[C@H]1CN(C)C,-2%,10%,-24%,-16%,20%,15%
COc1cccc(C(=O)Nc2ccc3c(c2)C(=O)c2ccccc2C3=O)c1,-31%,-21%,-16%,?,-17%,-27%
SMILES,HepG2 viability,HT1080-NT tox,TDP1 cell noCPT,TDP1 cell CPT,HT1080 IDH1KD tx,TGFb SMAD3 inh
CCn1c2ccccc2c2cc(/C=N/NC(=O)c3ccccc3)ccc21,-55%,?,16µM*,15µM*,?,?
CCNc1ncc2nc(-c3ccccc3)c(=O)n(Cc3cccs3)c2n1,.,.,-12%,1%,.,.
CCCCNC(=O)O[C@H]1C[C@@H]2CCN3C(=O)CCC[C@H]([C@H]1CC)[C@H]23,4%,6%,-7%,-6%,?,19%
CCOc1ccc(OCC)c(NC(=O)c2cnc3c(-c4ccccc4)c(C)nn3c2C)c1,6%,.,?,?,.,13%
CCOc1ccc(OCC(=O)Nc2cccc(S(=O)(=O)NC3=NCCC3)c2)cc1,-2%,-13%,?,-24%,-23%,-8%
COc1ccc(CNC(=O)C2CCN(S(=O)(=O)c3c(C)noc3/C=C/c3ccccc3F)CC2)cc1,-13%,.,-16%,?,.,-23%
COc1ccc(CCN2C(=O)CC(NNc3ccc([N+](=O)[O-])cc3)C2=O)cc1OC (centres undefined),6%,-1%,21µM*,21µM*,-2%,-19%
CCc1cccc(N(C)C(N)=Nc2cccc3ccccc23)c1,0%,?,15µM*!,11µM*!,17%,25%
Cc1ccc(Nc2nc3ccc(C(=O)c4ccccc4)cc3n3c(C)nnc23)c(C)c1,17%,.,-20%,-13%,.,0%
COc1ccc(NC(=O)c2c(NCc3ccc(N(C)C)cc3)sc3c2CCC3)cc1,-25%,.,10µM*,13µM*,.,-12%
CCOc1ccc(-n2ccn3c(CC(C)CC(=O)O)nnc3c2=O)cc1 (centres undefined),7%,.,8%,-1%,.,3%
O=[N+]([O-])c1ccc(NNC(=S)Nc2ccc(F)cc2)cc1,-35%,?,3.3µM*,4.6µM*,?,?
CCC(C)Sc1cccc(-c2nc3cnccn3c2NC2CCCCC2)c1 (centres undefined),-106%,?,16µM*,21µM*,?,?
O=C(NCc1ccco1)C(=O)N1CCCC1,0%,15%,34%,0%,11%,1%
COc1ccc(CC(NC(C)=O)C(=O)NC2CCN(c3ncccc3[N+](=O)[O-])CC2)cc1 (centres undefined),-37%,8%,1%,-14%,2%,-26%
